# Screening data deposited in PubChem BioAssay by National Center for Advancing Translational Sciences (NCATS).
# Sampled rows, rich in hits. Any-hit rate of the full collection: about 3.6%.
# Abeta rescue – A-beta toxicity reversal in yeast; yeast expressing A-beta42, growth rescue, OD600, 48 h; response scale: 0% DMSO, 100% iron-clioquinol control; Potency, µM (doses to about 46.1 µM), usual class: activators; hit rate 0.063% among 410,000; AID 1347071; also: nearly all actives have a fitted effect of over 55% in size
#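 Yeast A-beta toxicity model in growth medium with pinned compounds, 48 h at 30 C; growth read as absorbance at 600 nm. Normalized to FeCl3/clioquinol equimolar mix (positive) and DMSO (negative).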
# aSyn rescue – rescues yeast growth from alpha-synuclein toxicity; Potency, µM (series often up to 46.1 µM), for inactives: at the top dose growth rescue (activation), usual class: activators; AID 652106; hit rate 0.14% among 370,000; Yeast expressing alpha-synuclein, growth rescue, BacTiter-Glo, 24 h; also: % of control where 0% means no effect; nearly all actives have a fitted effect of over 65% in size
#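 Rescue of yeast growth: cells expressing toxic alpha-synuclein, induced in galactose at OD600 0.02, incubated with compound 24 h at 30 C. ATP luminescence quantified growth; inhibitors of toxicity appear as activators.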
# FUS suppressor – FUS proteinopathy suppression in yeast; S. cerevisiae FUS-expressing, growth rescue, OD600, 24 h; Potency, µM (top dose mostly 76.6 µM), usual class: activators; hit rate 0.24% among 390,000; AID 1347120;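 also: plate controls were DMSO vehicle for no effect and reference control for full effect; nearly all actives have a fitted effect of over 55% in size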
#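 Toxicity suppression screen in FUS-yeast. Cells induced with 2% galactose, starting OD 0.005, treated 24hr at 30C with compounds at multiple final concentrations; growth by OD600.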
# Mm-Cpn inhibitor – M. maripaludis TRiC chaperonin inhibition. hit rate 0.031% among 330,000. Potency, µM (series often up to 76.9 µM), inactives show at the highest dose activity, negative = inhibition, hits mostly inhibitors. purified Mm-Cpn ATPase, ADP Transcreener TR-FRET; also: % is scaled to controls: 0 for no effect and ±100 for the full control effect; nearly all actives have a fitted effect of over 80% in size
#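 TR-FRET (320 nm excitation; 590 and 665 nm emission) reports ADP made from 10 uM ATP by 25 nM enzyme; compounds were preincubated 10 min, reaction run 30 min, both at 37°C.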
# TDP-43 yeast inh – inhibitors of TDP-43 toxicity in yeast | TDP-43 expressing yeast growth rescue, BacTiter-Glo, 24 h | AID 652104 | Potency, µM (titrated, usually from 46.1 µM), without a hit: at the top dose growth rescue (activation), actives largely listed as activators | hit rate 1.8% among 410,000; also: % of control where 0% means no effect; nearly all actives have a fitted effect of over 50% in size
#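 In this qHTS, compounds that restore growth of yeast expressing TDP-43 appear as activators. Cells (OD600=0.02, galactose medium, raffinose-pregrown) are incubated with compound 24 hr at 30 deg C and growth is quantified by BacTiter-Glo.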
# ClpP mod – qHTS Assay for Activators of ClpP; hit rate 1.9% among 340,000; purified B. subtilis ClpP, FRET peptide cleavage, 20 min; AID 651965, 2013; ATP-dependent Clp protease proteolytic subunit (Bacillus subtilis (strain 168)), P80244; Potency, µM (doses to about 57.5 µM), without a hit: top-dose activity change, negative = active; active = well fitted falling curve with a large enough effect; inconclusive = small, poorly fitted or top-dose-only effect; inactive = no such curve, though single readings can be large or run the other way; also: the source files actives as falling curves though it sought activators and does not explain the sign; nearly all actives have a fitted effect of over 65% in size
# Target sequence (P80244 whole entry, looked up): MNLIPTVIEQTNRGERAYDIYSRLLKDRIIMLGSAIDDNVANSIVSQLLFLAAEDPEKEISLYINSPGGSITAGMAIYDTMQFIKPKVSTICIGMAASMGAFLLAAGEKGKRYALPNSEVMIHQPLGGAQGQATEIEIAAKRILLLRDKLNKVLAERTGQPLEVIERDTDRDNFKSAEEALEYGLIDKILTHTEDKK
#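 ClpP 10 microg/mL final, pH 8 Tris/KCl buffer with BSA, glycerol, Tween-20; compound pinned in; FRET-FV substrate; RT 20 min; Ex320/Em430; ΔFRET vs ADEP 5.8 microM, DMSO, no enzyme.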
# Active calls of the source: *; i = inactive; ? = inconclusive; . = no result given; ! = not active in a repeat; [ ] = dose if it differs, or a comment. Unless noted, calls follow the shape of the dose curve; as a rule, active = well fitted curve in the direction sought with a large enough effect; inconclusive = small, poorly fitted or top-dose-only effect, or another doubt; inactive = no such curve, though single readings can be large; an effect the other way counts as inactive or inconclusive. Potency is read from the fitted curve at half-maximal effect.
SMILES,Abeta rescue,aSyn rescue,FUS suppressor,Mm-Cpn inhibitor,TDP-43 yeast inh,ClpP mod
O=C(CCN1CCN(c2ccccc2F)CC1)Nc1ccccc1F,i[9.22 µM],-3%,i,2%,-1%,16µM*
Cn1cccc1-c1cc(C(=O)N2CCc3c([nH]c4ccccc34)C2c2ccccn2)[nH]n1 (stereo not drawn),?,1%,18µM*,-9%,4%,0%
CCOC(=O)c1c(NC(=O)c2ccn(CC)n2)sc2c1CCCC2,i,1%,i,2%,-6%,25µM*
Cc1ccccc1C(=O)NCc1ccc2c(c1)CCN2C(=O)c1ccccc1,i,.,i,.,0%,-3%
COc1ccc(C2=CC(=O)C[C@H](c3ccc(F)cc3)C2)cc1F,i,8%,?,-9%,22µM*,-4%
CCCCn1c(N)c(N(CCOC)C(=O)c2ccc(Cl)c(S(=O)(=O)N3CCCCC3)c2)c(=O)[nH]c1=O,i,-1%,i,-3%,0%,32µM*
S=C(c1ccc(-c2ccc(Cl)cc2)o1)N1CCCCC1,i,-18%,i,-3%,-20%,7%
Nc1ccc2c(c1)[nH]c(=O)c1ccccc12,i,?,.,.,-5%,20µM*
O=c1cc(CSc2ccc([N+](=O)[O-])cc2)nc2sccn12,i,16µM*,i,1%,15%[9.22 µM],.
CN(C)CCCCCCNc1nccc(N2CCN(C)CC2)n1,.,1%,.,.,.,-4%
COC(=O)c1c(NC(=O)c2cc3nc(-c4ccc(OC)cc4)cc(C(F)(F)F)n3n2)sc2c1CCCC2,i,.,i,.,-1%,28µM*
CNC(=S)N1N=C(c2ccc(C)cc2)CC1c1ccc(N(C)C)cc1 (stereo not drawn),?,14%,i,25µM*,13%,-2%
CCc1ccc(S(=O)(=O)c2cn(C)c3cc(F)c(F)cc3c2=O)cc1,i,.,i,.,19%,2%
Cc1[nH]c2ccc(C(=O)N3CCN(c4cccc(Cl)c4)CC3)cc2c1C,i,20µM*,?,-1%,?,-1%
CCOC(=O)C1CCN(C(=O)c2cnn3c(C)cc(C)nc23)CC1,i,-8%,i,-1%,-7%,32µM*
CCc1c(C)c2c(C)nn(-c3ccccc3)c2oc1=O,i,7%,i,-3%,25µM*,-5%
N#Cc1c(-c2ccc(Cl)cc2)ccn2nc(CCC(=O)O)nc12,i,-1%,i,.,-10%,25µM*
COc1ccccc1-c1cnn2c(NCCc3ccccc3)cc(C)nc12,i,0%,i,-4%,-1%,.
COc1ccccc1CN(Cc1cc2cc(C)ccc2[nH]c1=O)Cc1nnnn1Cc1ccco1,i,14%,16µM*,-6%,-2%,?
Nc1ccc(Sc2ccc([N+](=O)[O-])cc2)cc1,i,20µM*,i,0%,?,.
CC(Sc1nc2ccccc2s1)C(=O)Nc1nnc(C(C)C)s1 (stereo not drawn),i,7%,i,3%,25µM*,-1%
N#C/C(=C\c1ccc(-c2ccccc2C(=O)O)o1)c1nc2ccccc2[nH]1,i,-5%,i,0%,22µM*!,-18%
COc1ccccc1NC(=O)Nc1nc(CC(=O)N2CCN(c3ccccc3)CC2)cs1,i,4.5µM*,?,-2%,0%,.
CCOC(=O)C1=C(CN(C)Cc2ccccc2)NC(=O)NC1c1ccc(OC(C)C)cc1 (stereo not drawn),i,.,i,.,7%,-1%
Fc1ccc(-c2nc3ccc(Br)cn3c2Cc2cccc(Cl)c2)cc1,i,4%,i,.,35µM*,-3%
SMILES,Abeta rescue,aSyn rescue,FUS suppressor,Mm-Cpn inhibitor,TDP-43 yeast inh,ClpP mod
COc1cc2c(cc1NC(=O)COc1ccccc1OC)oc1ccccc12,i,4%,i,-1%,-19%,25µM*
O=c1c(-c2nnc(SCc3ccc(Cl)cc3Cl)o2)cccn1Cc1ccccc1,i,2%,i,3%,?,3.2µM*
COc1ccc2[nH]c(=O)c(CN(Cc3ccco3)Cc3nnnn3Cc3ccccc3)cc2c1,i,2%,.,?,12%,25µM*
COCc1cc(=O)n2[nH]c(-c3ccc(C)cc3)cc2n1,i,3%,i,0%,-12%,20µM*
COc1ccc(-c2nc3cc(NC(=O)Cc4ccc(Cl)cc4)ccc3o2)cc1OC,i,.,i,.,8%,5%
Cc1ccccc1Cn1ccc(-c2ccc(Cl)cc2)c(C#N)c1=O,i,1%,i,2%,-10%,?
Cc1cccc2sc(NC(=O)CCn3cccc3)nc12,?,-1%,i,-1%,?,.
COC(=O)CNC(=O)CNC1(C(=O)NCCc2c[nH]c3ccccc23)CCCCC1,.,.,i,.,.,.
CCN(CC)CCNC(=O)Cn1ncc2c3ccccc3n(Cc3ccc(Cl)cc3)c2c1=O,i,.,i,.,0%[9.22 µM],-8%
CCC(NC(=S)NCc1ccc(F)cc1)c1ccccc1 (stereo not drawn),11µM*,-2%,i,-2%,16%,-4%
O=c1[nH]nc(CNc2ccc(C(F)(F)F)cc2)c2ccccc12,i,5%,i,-6%,21%,-1%
COc1ccccc1-c1csc(N2CCC(C(N)=O)CC2)n1,.,.,.,2%,.,.
CCCNC(=O)NS(=O)(=O)c1cnccc1Sc1ccc(Cl)c(Cl)c1,i,-1%,i,-1%,13%,22µM*
COc1cc2nc(SCc3ccc(C(F)(F)F)cc3)n(Cc3cccs3)c(=N)c2cc1OC,i,.,i,-21%,-3%,1%
O=C(NNC(=O)c1ccco1)c1ccccc1,i,-14%,i,2%,-11%,-2%
O=C(c1cccnc1)N1CCc2ccccc21,i,-1%,i,-4%,-12%,-2%
Cc1cc(OC(C)C(=O)N2CCC(c3nc4ccccc4o3)CC2)ccc1Cl (stereo not drawn),i,.,?,.,25µM*,-2%
